Screens as filed in PubChem BioAssay.
Rows were chosen to be rich in hits. Some 7.9% of all compounds tested hit in one or more screens of this group.
KB-3-1 cytotox: KB-3-1 parental cell cytotoxicity; KB-3-1 viability, CellTiter-Glo ATP luminescence, 72 h; Potency, µM (highest dose often 46.1 µM), usual class: cytotoxic; 1.4% of 400,000 active; further: nearly all actives have a fitted effect of over 60% in size
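Multi-concentration cytotoxicity screen in KB-3-1 cells grown in DMEM lacking phenol red with 10% FBS. After 72 h at 37 °C with compound, ATP-dependent luminescence was recorded.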
KB-V1 cytotox: kills drug-selected multidrug resistant KB-V1 cells; KB-V1 MDR cells viability, CellTiter-Glo, 72 h; Potency, µM (titrated, usually from 46.1 µM), hits mostly cytotoxic; 3.4% of 400,000 active; further: nearly all actives have a fitted effect of over 60% in size
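qHTS viability screen in drug-selected KB-V1 MDR cells: 72 h compound treatment at 37 degrees C, ATP luminescence end point.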
HT1080 IDH1KD tx: kills HT-1080 cells with IDH1 knockdown. 2% of 360,000 active. HT-1080 IDH1 knockdown viability, ATP luminescence, 48 h. Potency, µM (doses to about 46.1 µM), actives largely listed as cytotoxic. AID 686971
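CellTiter-Glo luminescence after 48 h compound exposure at 37 degrees C of IDH1-knockdown HT-1080 cells in 5% FBS RPMI. %Activity scaled between DMSO wells and cell-free media wells, with curves fitted and assigned curve classes.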
MCF10A rereplic: DNA re-replication induction in MCF 10a cells. MCF 10A DNA re-replication, Hoechst nuclear intensity, 48 h. Potency, µM (doses to about 46.1 µM), usual class: activators. 2.9% of 350,000 active. AID 624296; further: nearly all actives have a fitted effect of over 50% in size
HT1080-NT tox: kills 2HG-producing HT-1080-NT fibrosarcoma cells. HT-1080-NT fibrosarcoma viability, CellTiter-Glo ATP luminescence, 48 h. Potency, µM (titrated, usually from 46.1 µM), usual class: cytotoxic. 1.6% of 360,000 active. AID 686970;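 further: NT is the 2HG producing partner of a matched IDH1 knockdown line; nearly all actives have a fitted effect of over 55% in size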
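HT-1080-NT; 750 cells/well; 5% FBS RPMI; 48 h compound, 37 degrees C; CellTiter-Glo luminescence; curve fitting and curve-class assignment.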
SW480 rereplic: inducers of DNA re-replication in SW480 colon cancer cells; SW480 DNA re-replication, Hoechst DNA content imaging, 48 h; 1.8% of 340,000 active; AID 624297; Potency, µM (top dose mostly 46.1 µM), actives largely listed as activators; further: nearly all actives have a fitted effect of over 55% in size
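First, 250 cells per well were seeded. Next, compound or vehicle (23 nL) was pinned in, plates sat 48 hr at 37 C. Finally Hoechst was added for 40 min before fluorescence scanning.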
Hits are given with their value; i = inactive; ? = inconclusive; nt = no result given; [ ] = remark or other dose. The call rests on the fitted dose curve; in most records, active means well fitted curve in the direction sought with a large enough effect; inconclusive means small, poorly fitted or top-dose-only effect, or another doubt; inactive means no such curve, though single readings can be large; an effect the other way counts as inactive or inconclusive.

SMILES	KB-3-1 cytotox	KB-V1 cytotox	HT1080 IDH1KD tx	MCF10A rereplic	HT1080-NT tox	SW480 rereplic
CCS(=O)(=O)Nc1ccc(C2=NN(C(=S)Nc3ccccc3)C(c3ccco3)C2)cc1 (stereo unspecified)	i	13µM	?	i	i	?
Cc1cc2c(cc1C)C(=O)CCC2	i	i	i	nt	i	nt
N#C/C(=C/c1ccc(Sc2nc3ccccc3[nH]2)o1)c1cccc(Br)c1	?	18.4µM	?	?	?	i
CCOc1ccc(OCC)c(NC(=O)C2CCN(c3ncccn3)CC2)c1	i	9.2µM	i	i	i	i
Cc1ccc(C(C)C)c(OCC(=O)Nc2ccc3c(c2)nc(CCN2CCCCC2)n3C)c1	i	?	16.4µM	?	20.6µM	?
CCn1c(C)c(P(c2ccccc2)c2ccccc2)[n+]2ccccc12	9.2µM	i	i	i	i	i
CN(Cc1ccccc1C#N)S(=O)(=O)c1cccs1	i	i	i	i	i	i
O=C(NNc1nc(=O)c2cccnc2s1)c1ccccc1O	?	i	?	i	i	0.92µM
CC(=O)NCC(=O)OCC(=O)c1ccc(C)c(C)c1	i	i	i	i	i	i
COc1cc(C(CCN2CCCCC2)c2c(OC)cc(OC)c3c(-c4ccccc4)cc(=O)oc23)cc(OC)c1OC (stereo unspecified)	?	?	i	i	i	i
CN1C(=O)C(O)(C2COC(C)(C)CC2=O)c2cc(Br)ccc21 (stereo unspecified)	21µM	?	?	?	?	?
O=C(/C=C\Nc1ccc2c(c1)OCO2)c1cccs1	?	i	6.5µM	i	?	i
Cc1ccc2oc(=O)cc(CN3CCN(C/C=C/c4ccccc4)CC3)c2c1	i	i	i	i	i	i
O=c1cc2c(n[nH]1)CCCC2	i	i	i[9.24 µM]	i	i	i
COc1ccc(/C=N/NC(=O)c2ccn[nH]2)cc1Cn1nc(C)c([N+](=O)[O-])c1C	i	i	i	?	i	?
CCc1ccccc1NC(=O)CC(c1ccc(OC)cc1)n1cccc1 (stereo unspecified)	i	7.31µM	i	?	i	i
O=C(N/N=C/C1CC=CCC1)c1cc2ccccc2cc1O (stereo unspecified)	i	i	18.4µM	?	?	i
CCOC(=O)c1cnc(-n2nc(C)cc2C)nc1Nc1ccc(N(C)C)cc1	?	i	i	i	i	i
O=C(NC(=S)Nc1ccc(S(=O)(=O)N2CCCCCC2)cc1)c1cccs1	i	i	i	i	?	i
O=c1cc(-c2ccccc2)oc2ccc3ccccc3c12	i	20.6µM	i	nt	i	nt
COC(=O)c1c(NC(=S)NN2CCOCC2)sc2c1CCCC2	i	i	i	i	i	i
CC(=O)Nc1cccc(/C(C)=N/NC(=S)NC(C)C)c1	?	?	i	i	?	i
O=C(OCC(=O)N1CCCCC1)c1ccc2ccccc2n1	i	i	i	i	i	i
COc1ccc(Br)cc1C1=CC(=O)C[C@H](c2ccc(F)cc2)C1	i	16µM	i	nt	i	nt
Cc1ccc(OCCC(=O)OCC(=O)Nc2ccc3[nH]c(=O)[nH]c3c2)cc1	i	i	i	i	i	i
SMILES	KB-3-1 cytotox	KB-V1 cytotox	HT1080 IDH1KD tx	MCF10A rereplic	HT1080-NT tox	SW480 rereplic
Cc1ccc(CNC(=O)C2CCCN(S(=O)(=O)c3c(C)noc3/C=C/N(C)C)C2)cc1 (stereo unspecified)	i	i	i	14.6µM	i	i
Cc1[nH]cnc1CN1CCc2c(c3ccccc3n2C)C1=O	i	i	i	i	i	i
Cc1cccc(C2=NN(c3ccccc3)[C@@H](C(=O)N3CCOC3=O)[C@@H]2C)c1	i	i	i	i	i	i
COc1ccc(CN(C)C(=O)c2cc(-c3ccccc3)nc3ccc(C)cc23)c(OC)c1	18µM	?	?	nt	?	nt
O=C(Nc1ccc[n+](CC(=O)c2cccc3ccccc23)c1)c1ccccc1	23µM	i	?	i	?	?
COc1ccc(Cl)cc1S(=O)(=O)N1CCC(C(=O)NC2CCCC2)CC1	i	i	i	i	i	?
COc1ccccc1N(C)c1cc2c(c3c1ccn3C)C1CCC2C1 (stereo unspecified)	i	?	?	nt	?	nt
CCCCCC(=O)N1C[C@@H](O)[C@H](n2cc(-c3ccc(F)cc3)nn2)C[C@@H]1c1ccc(Cl)cc1	?	?	?	nt	i	nt
CC(=O)c1cccc(NC(=O)C2Cc3c(-c4ccccc4)ccnc3O2)c1 (stereo unspecified)	i	i	i	nt	i	nt
O=C(c1cccs1)N1CCN(c2cccc(Cl)c2)CC1	i	i	i	i	i	i
COc1ccc(N(CC(=O)N2CCC(Cc3ccccc3)CC2)S(C)(=O)=O)cc1	i	?	i	?	i	5.8µM
Cc1ccccc1C(=O)O/N=C/c1c(N2CCOCC2)n(C)c2ccccc12	?	?	2.5µM	?	2.8µM	?
CC(O)CNCCCOc1cccc(C(F)(F)F)c1 (stereo unspecified)	i	i	i	i	i	i
CC(C)NC(=O)Cn1c(SCC(=O)N2CCc3ccccc3C2)nc2ccccc21	i	12µM	i	i	i	i
Cc1ccc(C(=O)COC(=O)C2C3C=CC(C3)C2C(=O)OCC(=O)c2ccc(C)c(C)c2)cc1C (stereo unspecified)	?	16.4µM	i	i	i	i
CCC(Oc1ccccc1)C(=O)Nc1ccccc1C(=O)N1CCN(C)CC1 (stereo unspecified)	i	i	i	i	i	i
CCCc1cc(-c2n[nH]c(=S)n2-c2cccc(C)c2)cs1	i	?	i	i[9.22 µM]	i	i
CC1(C)CC(=O)C2=C(C1)OC(N)=C(C#N)C2C1CC=CCC1 (stereo unspecified)	i	16µM	i	i	i	i
CCN1CCN(c2ccc(S(=O)(=O)N3CCCCC3)cc2NC(=O)c2ccc([N+](=O)[O-])s2)CC1	?	?	i	?	i	13µM
CN(CCOc1ccc(Cl)cc1)C(=O)C1CCN(C(=O)c2ccc(Cl)cc2)CC1	nt	nt	i	i	i	i
O=C(COc1cccc(NC(=O)c2cccc([N+](=O)[O-])c2)c1)c1ccc(Br)cc1	i	i	?	i	i	i
O=C(CSc1nc2ncc(Cl)cc2[nH]1)Nc1ccccc1-c1ccccc1	i	i	?	?	?	?
Cc1nnc(NC(=O)CSc2nc(C(C)C)nc3ccccc23)s1	i	?	i	i	i	?
CCN(CC)CCNS(=O)(=O)c1ccc2c3c(cccc13)C(=O)N2	i	i	i	i	?	i
